Assay outcomes deposited in PubChem BioAssay by National Center for Advancing Translational Sciences (NCATS).
The list is not random: actives were taken first. Their share in the collection is about 11%.
HPGD inh: qHTS Assay for Inhibitors of HPGD (15-Hydroxyprostaglandin Dehydrogenase) | 15-hydroxyprostaglandin dehydrogenase [NAD(+)] (Homo sapiens), P15428 | purified HPGD, NADH fluorescence kinetic, PGE2 substrate | Potency, µM, actives largely listed as inhibitors | actives 4.3% (n = 150,000) | AID 894, 2007; active = well fitted inhibition curve with a large enough effect, not every such curve was filed as active; inconclusive = small, poorly fitted or top-dose-only effect, or another doubt; inactive = no such curve, though single readings can be large or run the other way
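20 nM HPGD preincubated 15 min at room temperature with compound in 50 mM Tris-HCl pH 8, 0.01% Tween 20. Started with 1 mM NAD+ and 30 uM prostaglandin E2; NADH fluorescence (360/450 nm) read 5 times over 30-s intervals, last minus first.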
HTT aggregate: qHTS Multiplex Assay to Identify Dual Action Probes in a Cell Model of Huntington: Aggregate Formation (GFP); PC12 HttQ103-GFP aggregates, Acumen cytometry, 40 h; Potency, µM (top dose mostly 46.1 µM), most hits filed as inhibitors; actives 1.1% (n = 220,000); note: nearly all actives have a fitted effect of over 60% in size
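Using laser scanning cytometry, GFP-positive aggregates were counted after lysis of PC12 cells induced with 100 nM tebufenozide to express HTT exon 1 Q103–GFP. Compounds were tested in titration.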
HTT ATP protect: qHTS Multiplex Assay to Identify Dual Action Probes in a Cell Model of Huntington: Cytoprotection (ATP) | PC12 HTT-Q103 induced, cytoprotection, ATP luminescence, 40 h | actives 0.14% (n = 230,000) | Potency, µM (doses to about 56.4 µM), most hits filed as activators; note: nearly all actives have a fitted effect of over 45% in size
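PC12 cells with ecdysone-inducible HTT exon 1 Q103-GFP, induced with 100 nM tebufenozide and co-treated with library compounds in a dose series (1536-well, 1500 cells/well). Cytoprotection read as ATP content by ATPlite luminescence.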
PNC assembly inh: High Content Assay for Compounds that inhibit the Assembly of the Perinucleolar Compartment; activity change (PNC), negative = inhibition, % at 10 µM; AID 2417, 2010; PC3M PTB-GFP, PNC prevalence imaging, 16 h; active compounds read low; actives 3.1% (n = 140,000);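 active = readout at or below -70, meaning at least 70% loss of cells showing the perinucleolar compartment, a nuclear body marking cancer cells; inconclusive = readout between -30 and a set limit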
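Compounds are pinned in duplicate onto adhered PC3M cells stably expressing GFP-tagged PTB and incubated 16 h at 37 C. Cells are then fixed, nuclei stained with Hoechst, and PNC-positive cells counted.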
CBFb RUNX1 block: qHTS Assay for Compounds Blocking the Interaction Between CBF-beta and RUNX1 for the Treatment of Acute Myeloid Leukemia; Runt-related transcription factor 1 (Homo sapiens) + Core-binding factor subunit beta …; AlphaScreen CBFb-His/RUNX1-biotin binding, biochemical; Potency, µM (highest dose often 59.8 µM), hits mostly inhibitors; 230,000 tested, under 10 active; AID 1477, 2009
Target sequence (Q01196 whole entry, looked up): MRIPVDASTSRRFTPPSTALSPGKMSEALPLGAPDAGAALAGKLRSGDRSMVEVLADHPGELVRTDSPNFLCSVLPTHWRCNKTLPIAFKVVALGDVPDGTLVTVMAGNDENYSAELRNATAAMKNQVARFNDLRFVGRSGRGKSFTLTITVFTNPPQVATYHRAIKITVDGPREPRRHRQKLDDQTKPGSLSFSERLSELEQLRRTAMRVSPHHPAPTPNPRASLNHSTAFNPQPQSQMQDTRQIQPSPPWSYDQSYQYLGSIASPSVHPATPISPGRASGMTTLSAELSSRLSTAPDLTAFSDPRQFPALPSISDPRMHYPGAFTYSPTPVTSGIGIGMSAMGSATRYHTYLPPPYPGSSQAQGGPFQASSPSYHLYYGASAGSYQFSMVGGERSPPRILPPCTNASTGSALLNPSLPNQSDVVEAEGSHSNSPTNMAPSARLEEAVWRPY
Target sequence (Q13951 whole entry, looked up): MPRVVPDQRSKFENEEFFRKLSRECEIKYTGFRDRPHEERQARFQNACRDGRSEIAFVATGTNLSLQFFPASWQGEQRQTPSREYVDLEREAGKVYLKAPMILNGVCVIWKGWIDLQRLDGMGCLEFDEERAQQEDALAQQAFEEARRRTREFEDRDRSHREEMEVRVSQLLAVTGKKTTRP
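Room-temperature protein-protein interaction test with 30 nM each of His-tagged CBF-beta and biotinylated RUNX1, 15 min with compound, then 90 min with nickel plus streptavidin beads. Signal read in AlphaScreen mode.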
ALDH1A1 inh: qHTS Assay for Inhibitors of Aldehyde Dehydrogenase 1 (ALDH1A1). Purified ALDH1A1, NADH fluorescence, propionaldehyde substrate. actives 7.3% (n = 220,000). Potency, µM (highest dose often 75.3 µM), actives largely listed as inhibitors; active = well fitted inhibition curve with a large enough effect, not every such curve was filed as active; inconclusive = small, poorly fitted or top-dose-only effect, or another doubt; inactive = no such curve, though single readings can be large or run the other way
Of the large screens only hits and unclear results are named; the others gave an inactive call. Unless noted, calls come from the whole dose curve; as a rule, active = well fitted curve in the direction sought with a large enough effect; inconclusive = small, poorly fitted or top-dose-only effect, or another doubt; inactive = no such curve, though single readings can be large; an effect the other way counts as inactive or inconclusive.

O=C(Nc1cccc2ccccc12)c1ccc([N+](=O)[O-])s1	none
Cn1ncc(N=Cc2ccc([N+](=O)[O-])cc2)c1C(=O)N1CCOCC1	ALDH1A1 inh inconclusive
CC1CCC(C(=O)NC(C(=O)N2CCN(c3ccccn3)CC2)C(C)C)CC1 (centres undefined)	PNC assembly inh -114
CCc1ccc(NCCC(=O)c2ccc(Br)cc2)cc1	none (no result: HPGD inh)
Cc1nc(NCCN2CCOCC2)c2oc3ccccc3c2n1	none
COc1ccc(NC(=O)CC2SC(=N)N(c3ccccc3)C2=O)c(OC)c1 (centres undefined)	ALDH1A1 inh inconclusive (no result: HPGD inh, PNC assembly inh)
COc1ccccc1NS(=O)(=O)c1cccc(NC(=O)Nc2cccc(Cl)c2)c1	PNC assembly inh -86, CBFb RUNX1 block inconclusive
O=C(NCC1CCCO1)c1ccc2c(c1)OCO2 (centres undefined)	HPGD inh 2µM
Cc1noc(C(F)(F)F)c1C(=O)NNC(=O)c1cccc(C(F)(F)F)c1	none (no result: HPGD inh, PNC assembly inh, ALDH1A1 inh)
Cc1ccc(NC2=NC(c3ccco3)n3c(nc(C)cc3=O)N2)c(C)c1 (centres undefined)	none
CC(NC(=O)c1ccc(F)cc1)C(c1cccs1)N1CCN(C)CC1 (centres undefined)	PNC assembly inh -115.7
CCOC(=O)c1c(C)[nH]c(C(C)=O)c1C	ALDH1A1 inh 8.9µM
CS(=O)(=O)N1CCC2(CCCN(Cc3cc(C(F)(F)F)cc(C(F)(F)F)c3)C2)CC1	none (no result: HTT aggregate, PNC assembly inh, CBFb RUNX1 block)
Cc1ccc(NC(=O)c2cc(S(=O)(=O)c3ccccc3)ccc2Cl)cc1	ALDH1A1 inh 10µM
CC(C(=O)N1c2ccccc2Sc2ccccc21)n1nnc(-c2cccs2)n1 (centres undefined)	HTT aggregate 4µM
CN(c1ccc(C(=O)Nc2nccs2)cc1)S(=O)(=O)c1ccccc1	HPGD inh 8.91µM
COc1ccc(CN(C(=O)c2ccc(-c3ccccc3)[nH]2)C(C(=O)NCC2CCCO2)c2ccc(C)o2)cc1 (centres undefined)	HPGD inh inconclusive, HTT aggregate inconclusive, CBFb RUNX1 block inconclusive, ALDH1A1 inh 10µM
Cc1ccc(C(=O)Nc2sc3c(c2C(=O)O)CCCCC3)o1	HPGD inh 14µM, HTT aggregate inconclusive, PNC assembly inh inconclusive, ALDH1A1 inh 19µM
O=C1CC(c2ccccc2)CCc2sccc2N1 (centres undefined)	HPGD inh 25µM
CCCCOc1ccc(C(=O)NC)cc1	none
Cc1nn(-c2ccccc2)c(Cl)c1/C=N/NC(=O)CNC(=O)c1ccccc1Cl	HTT aggregate inconclusive, ALDH1A1 inh 7.08µM
COC(=O)[C@@]1(Cc2ccccc2)[C@H]2c3cc(C(=O)N(C)C)n(Cc4ccccn4)c3C[C@H]2CN1C(=O)c1ccccc1	none (no result: HTT aggregate, PNC assembly inh)
CCCCCCN(C(=O)CCCCCN1C(=O)NC(c2ccccc2)C(C(=O)OCc2ccccc2)=C1C)C(C(=O)NCCCC)c1ccc(OCC(=O)OC)c(C(=O)OC)c1 (centres undefined)	none (no result: HPGD inh, PNC assembly inh, ALDH1A1 inh)
COc1ccc(OC)c(NC(=O)c2cc(-c3ccc(C)cc3O)n[nH]2)c1	HTT aggregate inconclusive
Cc1cc(C)n(-c2nc3ccccc3nc2N2CCN(C(=O)c3ccccc3)CC2)n1	ALDH1A1 inh 12.6µM
CC[C@]1(O)C[C@H]2CN(CCc3c([nH]c4ccccc34)[C@](C(=O)OC)(c3cc4c(cc3OC)N(C=O)[C@H]3[C@@](O)(C(=O)OC)[C@H](OC(C)=O)[C@@]5(CC)C=CCN6CC[C@]43[C@H]65)C2)C1	none (no result: HPGD inh, HTT aggregate, PNC assembly inh, CBFb RUNX1 block, ALDH1A1 inh)
Cc1ccnc(SCC(=O)c2cc3ccccc3o2)n1	none (no result: HPGD inh, PNC assembly inh)
O=C(Nc1ccc(N2CCCC2)c(Cl)c1)c1ccc([N+](=O)[O-])o1	HTT ATP protect inconclusive, CBFb RUNX1 block inconclusive, ALDH1A1 inh 3.55µM (no result: HPGD inh, PNC assembly inh)
COc1cccc(C=Nc2ccccc2C(=O)Nc2ccccc2)c1O	HPGD inh inconclusive, PNC assembly inh -110, ALDH1A1 inh inconclusive (no result: HTT ATP protect)
COc1ccccc1NS(=O)(=O)c1ccc(Cl)c(NC(=O)C(C)N2C(=O)c3ccccc3C2=O)c1 (centres undefined)	ALDH1A1 inh 18µM
COc1ccccc1OCCC(=O)OCC(=O)Nc1cc(S(=O)(=O)N(C)C)ccc1Cl	ALDH1A1 inh 3.2µM (no result: HPGD inh, PNC assembly inh)
